Assay results from PubChem BioAssay (Tox21).
Records with an inconclusive call do not appear. A call without a number means that no potency is given here. Calls of active or inactive are those of the source. Calls come from the whole dose curve; as a rule, active = well fitted cell-killing curve with a large enough effect in the repeat runs; inconclusive = weak or mixed curves, or effect the other way; inactive = flat fitted curve, though single readings scatter.

Assay: qHTS assay to identify small molecule antagonists of the constitutive androstane receptor (CAR) signaling pathway - cell viability counter screen (AID 1224837); note: nearly all actives have a fitted effect of over 45% in size
Settings: HepG2-CYP2B6-hCAR viability, CellTiter-Fluor, 23 h, co-treated with 50 nM CITCO; series mostly up to 92.4 µM
Excerpt: National Center for Advancing Translational Sciences [NCATS]
NIH Chemical Genomics Center [NCGC]
U.S. Environmental Protection Agency [EPA]
National Institutes of Environmental Health Sciences [NIEHS]
National Toxicology Program [NTP]
U.S. Food and Drug Administration [FDA]
The constitutive androstane receptor (CAR) is a nuclear receptor which regulates multiple drug metabolizing enzymes (DMEs) and transporters. Activating CAR will generally increase the transcription and subsequent translation of CYP2B6 and CYP3A4. These two DMEs represent about 50% of the drug metabolizing potential in the body. When CAR is deactivated, the metabolizing potential in the body will decrease, subsequently increasing the toxicity in the body or lowering the therapeutic potential of a pro-drug. Recently, there have also been studies performed indicating CARs role in energy metabolism and cancer therapy. Therefore, inhibiting CARs activity could have a potential effect on diabetes and cancer. Identifying environmental toxins and compounds which modulate CAR, through the use of the Tox21 10K compound collection, will be an important step in determining the toxicity and potential therapeutic effects these factors will have on the human body. To differentiate true CAR antagonists from cytotoxic substances, the assay is multiplexed with a cell viability assay.
Tox21 Assay Protocol Summary:
A double-stable (hCAR and CYP2B6-2.2kb) transfected cell line, derived from human hepatoma (HepG2) cells, was utilized for the duration of the quantitative high-throughput screens. The HepG2-CYP2B6-hCAR cells were dispensed at 2500 cells/4 uL/well in 1536-well white solid bottom plates using a Multidrop Combi. After the assay plates were incubated at 37 C/5% CO2 for 4 hrs, 23 nL of compounds at 15 concentrations (from 5-48 columns) or positive control (from 1 to 4 columns) were transferred to the assay plates using a Pintool station. One uL of CITCO (final concentration = 50 nM) was added, using a Flying Reagent Dispenser, inside each well. After a 23 hr incubation period at 37 C/5% CO2, 1 uL of CellTiter-Fluor reagent was added into each well of the assay plates using a Flying Reagent Dispenser. The fluorescence intensity in the plates was then measured using a ViewLux plate reader.

SMILES | Potency
OCc1c2ccccc2cc2ccccc12 | inactive
O=C1CCN(c2ccccc2)N1 | inactive
CCCC1CCC(=O)O1 (stereo not given) | inactive
CCCNC(C)(C)COC(=O)c1ccccc1 | inactive
NS(=O)(=O)c1cc(-c2nn[nH]n2)c(NCc2cccs2)cc1Cl | inactive
CCOC(=O)C(Br)c1ccccc1 (stereo not given) | inactive
CCCC(CCC)(C(=O)OCC)C(=O)OCC | inactive
COc1ccc2nc(NC(=O)Nc3ccccc3)sc2c1 | inactive
CC(C)C1=CC2=CC[C@@H]3[C@](C)(CCC[C@@]3(C)C(=O)O)[C@H]2CC1 | inactive
Cc1ncc(CO)c(CN)c1O | inactive
CC(C)NC[C@@H](O)COc1cccc2ccccc12 | inactive
COC(=O)C(C)O (stereo not given) | inactive
Cc1cc(NS(=O)(=O)c2ccc(N)cc2)nc(C)n1 | inactive
CN(C)Cc1ccccc1 | inactive
O=Cc1ccc(F)c(Br)c1 | inactive
CCCCNc1ccc(C(=O)OCCN(CC)CC)cc1 | inactive
CCc1cc(Cl)c(OC)c(C(=O)NC[C@@H]2CCCN2CC)c1O | inactive
CC(C)C(=O)OC/C=C/c1ccccc1 | inactive
Cc1c(-c2ccccc2)oc2c(C(=O)OCCN3CCCCC3)cccc2c1=O | inactive
COc1cc(N)c(Cl)cc1C(=O)NC1CCN(Cc2ccccc2)CC1 | inactive

SMILES | Potency
CN1CCN(c2c(F)cc3c(=O)c(C(=O)O)cn4c3c2SCC4)CC1 | inactive
CO[Si](C)(C)OC | inactive
O=C1C=CC(=O)O1 | inactive
CC(C)=CCC[C@](C)(O)[C@@H]1CC=C(C)CC1 | inactive
CC(C)O | inactive
CCCCCCCCOC(=O)CCCCCCCCC(=O)OCCCCCCCC | inactive
O=CCCc1ccccc1 | inactive
CCc1cc2cc(OC)c(OC)cc2c(Cc2ccccc2)n1 | inactive
COc1ccccc1OCC(O)COC(N)=O (stereo not given) | inactive
c1ccc(CN(CC2=NCCN2)c2ccccc2)cc1 | inactive
CNCCC(Oc1ccccc1OC)c1ccccc1 (stereo not given) | inactive
CC1(O)CSC(C)(O)CS1 (stereo not given) | inactive
CCCS(=O)c1ccc2nc(NC(=O)OC)[nH]c2c1 (stereo not given) | inactive
COc1ccc(Nc2ccc(OC)cc2)cc1 | inactive
CCC/C=C/CO | inactive
CC/C=C\CCOC(=O)CCCCC | inactive
Cc1ccc(C=O)s1 | inactive
CN(C)CCOc1ccccc1Cc1ccccc1 | inactive
CCNCCO | inactive
CCCOCCC | inactive
